Here are results for 9 molecules from PubChem BioAssay.

Several values for one entry are separate records, joined by “and”; a condition that tells them apart may be missing. Identical values can stand only once. Activity calls are given as the source filed them.

A short description of assay [1]: optical density shifts of acrAB sulA E. coli – strain DRC41, OD650, 48 h, E. coli filamentation inducer project, primary screen (AID 1152).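 Further: E. coli MC1000 strain DRC41 lacking acrAB efflux pump and sulA.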 Particulars: higher = more signal, called active from +8 up or from −8 down.
A short description of assay [2]: probe aLefty1 binding on compound microarray – biochemical, small-molecule microarray, 635/667 nm fluorescence, primary screen (AID 1153).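 Further: score merges spot fluorescence with signal-to-noise ratio from the scanned slide images.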 The note with it: higher = more signal.
The nature of assay [3]: plasmodial surface anion channel blockers, osmotic lysis – cell-based, P. falciparum Indochina, OD700, 1 h, primary screen (AID 1154). Particulars: P. falciparum Indochina infected RBC osmotic lysis, higher = more signal, called active from +8 up or from −8 down.
Assay [4] in a line: plasmodial surface anion channel blockers, osmotic lysis – cell-based, P. falciparum Indochina, OD700, 2 h, primary screen (AID 1155).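 Further: lysis reports solute entry through the parasite surface anion channel PSAC.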 Particulars: P. falciparum Indochina infected erythrocytes, higher = more signal, called active from +8 up or from −8 down.
Assay [5] can be described thus: changes in parasitized red cell lysis, either direction – P. falciparum Indochina, OD700, 3 h, PSAC antagonist project, primary screen (AID 1156). The note with it: P. falciparum-infected erythrocytes, osmotic lysis, higher = more signal, called active from +8 up or from −8 down.
Assay [6] in a line: plasmodial surface anion channel blockers, osmotic lysis – cell-based, P. falciparum Indochina, OD700, 18 h, primary screen (AID 1157). Particulars: P. falciparum Indochina infected erythrocytes, osmotic lysis OD700, 18 h; higher = more signal, called active from +8 up or from −8 down.
Assay [7] is described as follows: S6 kinase pathway phospho-S6 level changes – cell-based, A549, cytoblot, luminescence, serum-stimulated, primary screen (AID 1158).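 Further: serum-stimulated A549 lung adenocarcinoma cells; signal is phosphorylated S6 detected by cytoblot immunostaining with HRP secondary.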 Particulars: 5 h, higher = more signal.
Assay [8] concerns the target NADPH oxidase 2 (Homo sapiens) (UniProt P04839). The assay is described as follows: compounds shifting NOX2 Amplex Red fluorescence – cell-based, HEK293-NOX2, PMA-stimulated, NOX inhibitor project, primary screen (AID 1159). Further: test concentration not given here. Particulars: 45 min, higher = more signal, called active from +8 up or from −8 down.
The target of assay [9] is NADPH oxidase 4 (Homo sapiens) (UniProt Q9NPH5). The assay is described as follows: compounds shifting NOX4 Amplex Red fluorescence – cell-based, HEK293-NOX4, tetracycline-induced, NOX inhibitor project, primary screen (AID 1160). Particulars: HEK293-NOX4, Amplex Red H2O2 fluorescence, 45 min; higher = more signal, called active from +8 up or from −8 down.
The target of assay [10] is NADPH oxidase 5 (Homo sapiens) (UniProt Q96PH1). Nature of the assay: compounds shifting NOX5 Amplex Red fluorescence – cell-based, HEK293-NOX5, NOX inhibitor project, primary screen (AID 1161). Particulars: HEK293-NOX5, ionomycin, 45 min, higher = more signal.
Sequence of NADPH oxidase 5 (Homo sapiens) (Q96PH1 whole entry, looked up): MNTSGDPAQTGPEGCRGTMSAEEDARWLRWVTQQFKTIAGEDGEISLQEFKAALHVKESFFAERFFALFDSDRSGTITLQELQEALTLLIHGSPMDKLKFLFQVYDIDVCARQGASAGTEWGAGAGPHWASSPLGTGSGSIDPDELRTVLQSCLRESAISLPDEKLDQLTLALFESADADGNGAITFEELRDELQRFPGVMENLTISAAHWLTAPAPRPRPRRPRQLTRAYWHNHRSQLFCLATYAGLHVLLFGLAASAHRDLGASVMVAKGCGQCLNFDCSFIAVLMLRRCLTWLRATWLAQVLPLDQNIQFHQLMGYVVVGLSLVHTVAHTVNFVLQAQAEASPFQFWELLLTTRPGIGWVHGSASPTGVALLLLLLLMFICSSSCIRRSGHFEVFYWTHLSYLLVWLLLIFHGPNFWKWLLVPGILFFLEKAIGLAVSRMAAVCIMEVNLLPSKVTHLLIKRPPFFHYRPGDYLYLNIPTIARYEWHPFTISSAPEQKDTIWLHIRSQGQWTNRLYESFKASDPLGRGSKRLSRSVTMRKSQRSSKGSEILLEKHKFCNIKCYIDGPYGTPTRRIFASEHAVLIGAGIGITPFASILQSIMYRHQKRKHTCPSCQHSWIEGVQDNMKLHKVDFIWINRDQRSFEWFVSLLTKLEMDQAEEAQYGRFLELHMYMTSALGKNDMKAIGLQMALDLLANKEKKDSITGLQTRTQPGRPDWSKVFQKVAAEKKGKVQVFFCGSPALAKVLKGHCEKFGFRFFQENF

Sequence of NADPH oxidase 2 (Homo sapiens) (P04839 whole entry, looked up): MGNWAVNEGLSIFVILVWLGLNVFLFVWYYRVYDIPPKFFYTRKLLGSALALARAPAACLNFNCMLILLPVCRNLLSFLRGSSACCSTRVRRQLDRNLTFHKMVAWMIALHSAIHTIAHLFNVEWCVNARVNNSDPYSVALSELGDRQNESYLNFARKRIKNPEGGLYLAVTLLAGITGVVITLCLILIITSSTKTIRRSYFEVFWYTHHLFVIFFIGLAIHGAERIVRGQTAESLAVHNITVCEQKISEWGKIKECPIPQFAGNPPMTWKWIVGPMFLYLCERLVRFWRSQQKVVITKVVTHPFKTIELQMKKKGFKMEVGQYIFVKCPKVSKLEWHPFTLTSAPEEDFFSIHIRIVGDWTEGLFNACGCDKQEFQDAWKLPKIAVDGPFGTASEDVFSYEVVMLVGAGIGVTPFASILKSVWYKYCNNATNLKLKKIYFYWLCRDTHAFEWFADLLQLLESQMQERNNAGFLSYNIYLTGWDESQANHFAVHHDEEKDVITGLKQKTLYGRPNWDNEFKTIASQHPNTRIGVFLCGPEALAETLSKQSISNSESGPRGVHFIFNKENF
Sequence of NADPH oxidase 4 (Homo sapiens) (Q9NPH5 whole entry, looked up): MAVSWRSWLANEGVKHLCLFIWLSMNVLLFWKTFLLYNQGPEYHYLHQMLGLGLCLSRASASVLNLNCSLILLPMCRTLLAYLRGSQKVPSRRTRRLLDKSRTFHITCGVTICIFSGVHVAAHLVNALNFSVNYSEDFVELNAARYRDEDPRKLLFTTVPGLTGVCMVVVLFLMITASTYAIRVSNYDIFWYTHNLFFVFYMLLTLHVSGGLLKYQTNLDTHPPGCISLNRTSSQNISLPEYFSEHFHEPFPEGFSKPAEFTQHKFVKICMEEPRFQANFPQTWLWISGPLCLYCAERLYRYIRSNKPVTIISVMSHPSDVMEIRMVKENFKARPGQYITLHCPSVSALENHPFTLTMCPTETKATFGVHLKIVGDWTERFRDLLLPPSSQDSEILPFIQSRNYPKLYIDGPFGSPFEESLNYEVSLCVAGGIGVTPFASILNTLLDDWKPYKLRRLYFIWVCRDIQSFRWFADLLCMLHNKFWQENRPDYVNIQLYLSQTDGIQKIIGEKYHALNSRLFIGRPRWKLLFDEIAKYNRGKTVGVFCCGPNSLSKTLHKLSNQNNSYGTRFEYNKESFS

Regarding `C=C[C@@H](C)[C@@H](O)c1ccc(O)c2ccccc12`, the z-score in [1] was -0.433 (inactive) and 0.891 (inactive); in [3], 0.837 (inactive) and 2.36 (inactive); in assay [4], -0.0805 (inactive) and 0.389 (inactive); in assay [5], -0.718 (inactive) and 0.0336 (inactive); in assay [6], 0.205 (inactive) and 1.19 (inactive); in assay [7], -0.565 and 0.273. Besides, the z-score was -5.58 (inactive) and -5.73 (inactive) in assay [8]; -0.616 (inactive) and -1.33 (inactive) in assay [9]; 1.95 and 1.31 in [10]. Besides, the composite z-score in assay [2] is -0.194 and -0.0851.
As to `Cc1ccc(S(=O)(=O)N[C@H]2COC(=O)[C@@H](C)COC(=O)[C@H](C)NC(=O)CC=C[C@H]2C)cc1`, the z-score in assay [1] was -0.117 (inactive); in assay [3], -0.306 (inactive); in [4], 0.286 (inactive); in assay [5], 0.501 (inactive); in [6], 0.0584 (inactive); in [7], -0.177. Also, the figures for the z-score in [8], in [9] and in assay [10] were -1.36 (inactive), 0.555 (inactive) and 0.0658, respectively. In addition, the composite z-score in [2] was -0.195.
Consider `COC(=O)C1=C(C)N(Cc2ccccc2)C2=C(C(=O)c3ccccc3)[C@H](c3ccccc3)[C@@](O)(C(=O)OC)C(=O)N2[C@@H]1c1ccccc1`, for which the z-score is 0.809 (inactive) and 0.498 (inactive) in assay [1]; 1.74 (inactive) and 0.552 (inactive) in assay [3]; 0.852 (inactive) and 0.417 (inactive) in assay [4]; -0.326 (inactive) and -0.171 (inactive) in assay [5]; 0.442 (inactive) and 0.39 (inactive) in assay [6]; 0.533 and -0.266 in [7]. The z-score was 1.06 (inactive) and 0.0122 (inactive) in assay [8]; 0.59 (inactive) and -0.238 (inactive) in assay [9]; 1.59 and 0.157 in [10]. For the same molecule, the composite z-score in assay [2] was -0.234 and -0.168.
On to `CON(C)C(=O)c1nnc2c3ccccc3n(S(=O)(=O)c3ccc(C)cc3)c2n1`, for which the z-score was -0.162 (inactive) and 0.162 (inactive) in assay [1]; 1.21 (inactive) and 2.08 (inactive) in assay [3]; 0.0579 (inactive) and 0.454 (inactive) in assay [4]; -0.212 (inactive) and 0.184 (inactive) in assay [5]; -0.096 (inactive) and 0.149 (inactive) in assay [6]; -0.375 and 0.313 in assay [7]. The z-score in assay [8] is 0.442 (inactive) and -1.24 (inactive); in [9] it was 0.882 (inactive) and 0.0607 (inactive); in assay [10], 0.436 and 0.278. The composite z-score in assay [2] was -0.262 and -0.368.
Regarding `C=CCN(C(=O)C(c1cccs1)N(C(=O)/C=C\C(=O)O)c1ccc(CCO)cc1)C(C)(C)C` (stereo not given), the z-score in assay [1] is 0.381 (inactive) and -0.0974 (inactive); in [3], -0.274 (inactive) and -0.322 (inactive); in assay [4] it was -0.432 (inactive) and 0.0511 (inactive); in assay [5], -0.518 (inactive) and -0.338 (inactive); in assay [6], 0.0097 (inactive) and 0.232 (inactive); in assay [7], 1.36 and 0.123. The z-score was 0.0507 (inactive) and 0.27 (inactive) in assay [8]; -0.86 (inactive) and -0.783 (inactive) in assay [9]; 0.274 and 0.335 in assay [10]. Moreover, the composite z-score in [2] is -0.134 and 0.0355.
For `C[N+](C)(C)CCCCNC(=O)[C@H]1C[C@H]2C(=O)N[C@@H](CCCC[N+](C)(C)C)C(=O)N2[C@H]1c1cccc(OCCO)c1`, the z-score in [1] was -0.398 (inactive) and -0.737 (inactive); in assay [3] it was 1.37 (inactive) and 2.16 (inactive); in [4], 0.244 (inactive) and 0.944 (inactive); in assay [5], -0.706 (inactive) and 0.0108 (inactive); in assay [6], 0.155 (inactive) and 0.23 (inactive); in [7], 0.2 and -0.314. The z-score in assay [8] was -0.187 (inactive) and -1.8 (inactive); in [9], -0.217 (inactive) and -0.934 (inactive); in [10] it was 0.0197 and 0.0552. Besides, in [2], the composite z-score is 0.266 and -0.483.
In the case of `CO[C@@H]1COC(=O)CC=C[C@H](C)COC(=O)[C@H](C)NC(=O)CC=C[C@H]1C`, the z-score in assay [1] was -0.762 (inactive); in assay [3] it was -0.0875 (inactive); in assay [4], 0.193 (inactive); in [5], 0.599 (inactive); in assay [6], -0.138 (inactive); in [7] it was -0.677. Besides, the z-score in [8] is 2.01 (inactive); in [9] it was 0.486 (inactive); in assay [10], -0.47. Besides, the composite z-score in assay [2] was -0.344.
For `CC(C)=NO[C@@H](C)c1cc(-c2c(C)cc(C)cc2C)no1`, the z-score is -2.27 (inactive) in [1]; 0.944 (inactive) in [3]; 0.371 (inactive) in assay [4]; 1.37 (inactive) in assay [5]; -1.23 (inactive) in assay [6]; 0.702 in assay [7]. Moreover, the z-score in assay [8] was -0.639 (inactive); in assay [9], -1.28 (inactive); in assay [10], -1.13. Moreover, the composite z-score in assay [2] is -0.278.
For the molecule `Cc1ccc(S(=O)(=O)N[C@@H]2COC(=O)CC=C[C@@H](C)[C@@H]3C=C[C@H](O)[C@@H](COC(=O)CC=C[C@H]2C)O3)cc1`, the z-score in assay [1] was -0.134 (inactive) and -0.835 (inactive); in [3], -0.178 (inactive) and -0.723 (inactive); in assay [4], -0.377 (inactive) and -1.3 (inactive); in [5], -0.603 (inactive) and 1.03 (inactive); in assay [6] it was 0.035 (inactive) and -1.47 (inactive); in [7], 0.116 and 1.08. Also, the z-score is -2.15 (inactive) and -1.22 (inactive) in [8]; 0.427 (inactive) and -1.36 (inactive) in assay [9]; 0.353 and -2.6 in assay [10]. Moreover, in assay [2], the composite z-score was -0.217 and 0.0658.
